Experimental data as given in ChEMBL document CHEMBL3988442, “University of Dundee, Small-Polar-MMV Screening Library” (2021).

What was measured:
[1] = biological target: T1, Aspartate--tRNA(Asp/Asn) ligase (Mycobacterium tuberculosis (strain ATCC 25618 / H37Rv)) (UniProt P9WFW3); experiment: Assay for Asp RNA synthetase-1 from Mycobacterium tuberculosis; assay type: functional; parameters: scale not given: direction of the effect not stated beside the values; conditions: 30 µM; also: in the data most compounds retested in dose-response had high values
T1 sequence (whole entry): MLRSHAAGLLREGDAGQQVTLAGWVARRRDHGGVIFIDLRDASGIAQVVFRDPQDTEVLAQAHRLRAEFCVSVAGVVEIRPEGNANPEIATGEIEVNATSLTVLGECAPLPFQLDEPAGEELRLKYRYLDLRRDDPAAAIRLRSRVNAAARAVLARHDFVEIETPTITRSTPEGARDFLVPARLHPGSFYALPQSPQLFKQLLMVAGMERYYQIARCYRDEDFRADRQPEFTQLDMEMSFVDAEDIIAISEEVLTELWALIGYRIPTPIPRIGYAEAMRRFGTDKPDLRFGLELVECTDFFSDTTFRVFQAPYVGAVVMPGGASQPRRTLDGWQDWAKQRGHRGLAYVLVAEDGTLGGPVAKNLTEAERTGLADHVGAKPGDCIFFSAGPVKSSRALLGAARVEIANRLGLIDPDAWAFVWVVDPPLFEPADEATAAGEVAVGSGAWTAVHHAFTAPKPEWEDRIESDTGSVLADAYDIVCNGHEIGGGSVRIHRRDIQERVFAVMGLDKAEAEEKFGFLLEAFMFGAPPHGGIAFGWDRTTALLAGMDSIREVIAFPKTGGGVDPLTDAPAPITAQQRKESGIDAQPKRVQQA

[2] = biological target: Shiga toxin 2 (Escherichia coli O157:H7) (UniProt P09385+P09386); experiment: E. coli 0.157:H7 Shiga Toxin SOP - stx2 screening assay; assay type: functional; parameters: scale not given: direction of the effect not stated beside the values; conditions: 30 µM

SMILES | Percent Effect [1] [%] | Percent Effect [2] [%]
CCSc1cc(C(=O)NCCC(=O)Nc2ccccn2)ccn1 | -1.96 | -56.5
Cc1cccc(-n2cc(C(=O)N3CCCC(n4ccnc4)C3)nn2)c1 (stereo not given) | 1.58 | 7.71
CS(=O)(=O)NC1CCN(C(=O)NCCNc2ccccn2)CC1 | 3.96 | 19.1
Cc1nc(COC[C@@H]2CC[C@H]3[C@H](CCN3S(C)(=O)=O)O2)cs1 | 6.16 | 1.49
Cc1nn(CC(C)C)c(N(C)C)c1CNCc1cc2ccccc2[nH]1 | -2.12 | 31.1
Cc1nn(C)c(C)c1C1COCCN1C(=O)c1ccccc1 (stereo not given) | -8.71 | -37.5
Cc1csc(C2CCCCN2C(=O)CN(C)C2CC2)n1 (stereo not given) | -4.06 | -4.47
CCNc1cc2c(nn1)CCN(C(=O)c1ccc3cc[nH]c3c1)C2 | 2.23 | -3.04
Cc1nc(C)n(CC2CN(Cc3cccc(C#N)c3)CCO2)n1 (stereo not given) | 3.11 | 20.9
Cc1ccc(-c2cc(N)c(=O)n(CC(=O)NCC3CCCCC3)n2)s1 | 7.19 | 2.09
CC(C)c1nc(CC(=O)N2CCCC(n3cncn3)C2)cs1 (stereo not given) | -4.06 | -31
CCNS(=O)(=O)c1ccc(C)c(C(=O)N(C)Cc2ccco2)c1 | 2.92 | 0.315
Cc1nsc(NC(=O)N2CCC(C(C)(C)O)CC2)n1 | 0.0141 | -27.4
CN(C)C(=O)c1ccc2c(c1)N(C)C(CC(=O)NCc1ccno1)CO2 (stereo not given) | -2.42 | -9.52
Cc1cc(OCC(=O)NS(=O)(=O)c2c(C)noc2C)ccc1Cl | -2.01 | 13.3
COCC1CN(CC2CC2)Cc2nn(C)cc21 (stereo not given) | 12.6 | -5.39
CN(Cc1nc(N)c2ccccc2n1)CC1CCCN1c1cccnn1 (stereo not given) | 4.61 | 24.7
CC(C)c1nc(C2CCCN(C(=O)c3ccc4[nH]cnc4c3)C2)no1 (stereo not given) | 2.42 | 0.178
CC(Cn1cccn1)NC(=O)N(C)Cc1ccc(Cl)s1 (stereo not given) | -7.31 | -6.54
Cc1nc(CNC(C)c2ccc(OCC(=O)NC3CC3)cc2)cs1 (stereo not given) | 2.43 | -66.5
CCc1nc(CN2CCN(C(=O)c3cnccn3)CC2)cs1 | -2.04 | -21.2
O=C(Cn1cccnc1=O)NCCc1ccc2c(c1)OCCO2 | 2.57 | -33.8
CCCc1nc(C)cc(N2CCC3(CCC(=O)N(CCOC)C3)CC2)n1 | -4.22 | -2.13
CC(C(=O)Nc1cccc(N2CCCCC2)c1)n1cncn1 (stereo not given) | 2.19 | 2.83
CC(NC(=O)NCCCn1cncn1)c1ccc2c(c1)OCCO2 (stereo not given) | 0.175 | 17.4

SMILES | Percent Effect [1] [%] | Percent Effect [2] [%]
CC(C)(C)OC(=O)N1CCN(C(=O)c2sccc2C2CC2)CC1 | -2.9 | -0.841
CCS(=O)(=O)N1CCC2(CCCN(Cc3cc(OC)ccc3F)C2)C1 (stereo not given) | 0.836 | -3.7
O=C(c1ccc[nH]1)N1C[C@H]2CN(Cc3cccc(F)c3)C(=O)[C@H]2C1 | 0.565 | -9.53
Cc1cc(C(=O)N2CCCC(n3cncn3)C2)c(C)n1C1CC1 (stereo not given) | -2.4 | 9.3
Cc1nc(CNCC2CCCN2c2cccnn2)cs1 (stereo not given) | -0.7 | 15.4
NC(=O)C1CCN(Cn2nc(-c3ccc(F)cc3)oc2=O)CC1 | 4.96 | -69.6
Cc1occc1C(=O)N1CCC2(CCC(=O)N(CC(N)=O)C2)CC1 | -2.4 | -17.1
Cc1nc(C(=O)N2CCCC(c3cccc(-n4ccnc4)n3)C2)co1 (stereo not given) | -0.67 | 3.79
CCOC1CCCN(C(=O)NCCc2ccn(-c3ccccc3)n2)C1 (stereo not given) | 0.577 | 12.9
COCCCn1c(CN2CCCC(O)C2)cnc1S(=O)(=O)C1CCCC1 (stereo not given) | 4.61 | -11.3
CC(C)NC(=O)N1CCC2(C1)CN(c1ccsc1)C(=O)CN2C (stereo not given) | 11.4 | -17.6
Cc1cccc(C(=O)NC(CN2CCCC2=O)c2ccccc2)n1 (stereo not given) | -1.37 | 14
COCc1noc(-c2ccc(N3CCCCC3CO)nc2)n1 (stereo not given) | -2.46 | -5
Cc1ccc(C(O)CNC(=O)NCc2nc(C)cs2)cc1 (stereo not given) | -0.636 | 1.54
FC1(F)CCN(Cc2cccnc2)CC12CCN(c1ccccn1)C2 (stereo not given) | 1.91 | 4.74
N#Cc1ccc(C(=O)N2CCn3c(Cn4cccn4)cnc3C2)cc1 | 1.54 | 0.128
O=C(c1cc[nH]n1)N1CCC(Nc2cccnn2)CC1 | -8.36 | -20.2
Cc1ccccc1CSc1nc(N)cc(N2C[C@H](O)[C@@H](N(C)C)C2)n1 | 3.57 | 14.8
COc1cccc2c1OCC(CNC(=O)CSc1nc(N)n[nH]1)C2 (stereo not given) | 2.1 | 6.55
Cc1nc(-c2ccccc2F)sc1C(=O)N1CCN(C)CC1 | 1.4 | -0.463
CCC(C)(NCC(=O)N(c1ccccc1)C(C)C)c1nc(C)cs1 (stereo not given) | 1.2 | -25.8
Cc1ccc(N(C)C2CCN(C(=O)CCc3ccco3)CC2)nn1 | 2.42 | -5.22
CCNC(=O)c1ccoc1CN1c2ccccc2CC1C (stereo not given) | 2.94 | -19.2
CC(C)n1c(=O)nc2n1C(=O)N(c1ccccc1)C2 | 2.04 | 0.0543
COc1ccc(NCc2nc(=O)n(CCC(C)C)[nH]2)cc1 | -2.01 | 5.42

SMILES | Percent Effect [1] [%] | Percent Effect [2] [%]
Cc1cnn(CC2CN(Cc3nc(-c4ccoc4)no3)CCO2)c1 (stereo not given) | -3.63 | 24
COc1cc(CNCc2ccc(NC(=O)NC(C)C)cc2)cc(OC)c1 | 1.67 | -65.1
CCn1c(CN(C)C)nnc1C1CCN(Cc2cccc(OC)c2)CC1 | 0.565 | -66.9
CCN(CC)Cc1ccc(C(=O)N2CCCCC2Cn2cccn2)o1 (stereo not given) | 3.47 | 1.31
CC(C)NC(=O)N1CCC2(CC(=O)N(c3cccc(C#N)c3)C2)C1 (stereo not given) | 5.75 | 8.35
CCn1ccnc1CN1CCCN(C(=O)c2cc(Cl)c[nH]2)CC1 | -5.23 | -18.9
c1ccc(-c2nc(CN3CCCC(Cn4cncn4)C3)no2)cc1 (stereo not given) | -9.3 | 7.88
O=C(Cn1nc2c(cc1=O)CCCC2)N[C@@H](Cc1ccccc1)C(=O)O | 0.174 | -48
CCOc1ccc(Cl)c(C(=O)N2CCN(C(=O)c3ccoc3C)CC2)n1 | -4.19 | -1.17
COCCN1CCC(N(Cc2noc(C3CC3)n2)C(C)=O)C1 (stereo not given) | -1.46 | 29.5
COCc1noc(-c2ccc(N(C)Cc3cc(C)no3)nc2)n1 | 0.703 | -7.35
Cc1cnc(N)c(C(=O)C2CCN(C(=O)c3ccccc3F)CC2)c1 | -1.9 | -8.93
CC(C)N(C)S(=O)(=O)N(C)Cc1ccc2c(c1)OCO2 | -7.16 | -23.7
CC1(NC(=O)Cc2csc(C(C)(C)C)n2)CCS(=O)(=O)C1 (stereo not given) | -6.9 | -10.1
Cn1cc(N2CCC3(CCN(S(=O)(=O)C4CC4)C3)C2=O)cn1 (stereo not given) | -3.64 | -21.1
CCc1cnc(N2CCC(=O)N(CC3CC3)C(C(C)C)C2)nc1 (stereo not given) | 1.33 | 2.92
CCc1ncncc1C(=O)N1CCOC(c2nc(C)n[nH]2)C1 (stereo not given) | -4.06 | 0.443
Cc1[nH]c(=O)c(C#N)cc1C(=O)N1C[C@@H](CN2CCCC2)C[C@H](CO)C1 | -2.04 | -3.42
CCOc1ccc(N(CC(=O)c2ccccc2)C2=NCCCCC2)cc1 | 1.35 | -5.46
Cc1cc(C)n(C2CN(CC(=O)NCC(C)(C)N3CCOCC3)C2)n1 | -2.72 | -13.3
CC(C)NC(=O)C1CN(C(N)=O)Cc2ccnn2C1 (stereo not given) | -3.46 | -5.82
Cc1cnn(CCNCc2ccc(F)cc2Cl)c1 | 0.495 | -22.9
COc1cc(C)nc(N2CCN(Cc3nccn3C)CC2)n1 | -1.39 | -9.36
CN(Cc1ccc(F)cc1)CC1(O)CCN(C(=O)c2ccccc2)C1 (stereo not given) | 3.23 | -6.1
COc1cc(CNCc2c(C)nn(C)c2N(C)C)ccc1C | -3.09 | 9.03

SMILES | Percent Effect [1] [%] | Percent Effect [2] [%]
c1csc(CN2C[C@@H]3OCCN(CC4CCCO4)[C@@H]3C2)c1 (stereo not given in full) | -2.14 | 7.71
CC(C)C1CN(C(=O)c2ccc(C(N)=O)cc2)CCS1 (stereo not given) | 9.66 | -45.2
CN(Cc1ccc(F)cc1)C(=O)CN1CCCC(Cn2cncn2)C1 (stereo not given) | -5.51 | 5.36
Cc1cccc(CN2C[C@@H]3CN(C(=O)[C@H]4CCCO4)C[C@@H]3C2=O)c1 | -6.69 | -9.8
CC(=O)c1cn(CCC(=O)NCCC(=O)O)c2ccccc12 | -4.27 | -25.1
CC(C)NC(=O)[C@@H]1C[C@H](N)CN1C(=O)c1cc2ccccc2[nH]c1=O | -2.73 | -0.544
Cc1cc2n(n1)CC(CNCc1ccnc(-n3ccnc3C)c1)CN2 (stereo not given) | -2.39 | -3.5
CN1CC(=O)N(c2ccccc2)CC12CCN(CC1CC1)C2 (stereo not given) | 3.68 | -5.63
CN(Cc1ccc(F)cc1)CC1(O)CCCN(CC(C)(C)C)C1=O (stereo not given) | -0.167 | 28.1
CC(C)(O)CN1CCN(C(=O)c2sccc2C2CC2)CC1 | 0.16 | 10.1
CCc1nc(CN2CCCN(c3nc4ccccc4o3)CC2)no1 | 5.41 | -69.6
CN1CCCC(Cc2ccnc3ccncc23)CC1 (stereo not given) | -3.5 | -21.3
COc1cccc(CN(C)C(=O)CCC(=O)c2ccc(Cl)cc2)c1OC | -1.19 | -1.09
Cn1cc2c(n1)C(COCC1CC1)CN(Cc1ccccn1)C2 (stereo not given) | -2.25 | 9.17
CC(C)(C)c1nc(CN2CCCC(Cn3cncn3)C2)cs1 (stereo not given) | 4.23 | 13.2
Cc1ncsc1CN1C[C@@H]2COC[C@]2(C(=O)NCC2CC2)C1 | 0.838 | -13.5
Cc1cccnc1NC(=O)CSc1ccc2c(c1)OCCO2 | 0.668 | -4.11
Cc1nc2cc(=O)[nH]n2c(C)c1CC(=O)Nc1ccc2ccccc2n1 | 1.28 | 36.5
O=C(Nc1cnn(CCN2CCOCC2)c1)c1ccccc1O | -0.989 | -13.8
COc1ccc(Br)c(C(=O)NCC2CCN(S(=O)(=O)C3CC3)CC2)c1 | -8.22 | -0.843
c1cnnc(NCC2CN(CCN3CCCCC3)CCO2)c1 (stereo not given) | -4.13 | -5.19
Cc1noc(C(C)N2CCN(CCCN3CCCC3=O)CC2)n1 (stereo not given) | 0.409 | 4.39
Cc1occc1C(=O)N1CCc2c(COCC3CC3)cncc2C1 | -0.443 | -11.9
Cc1cccc(NC(=O)NCCCn2nc3ccccn3c2=O)c1C | 3.46 | 19.3
COCCOc1ccc(NC(=O)N2CCCC2c2ccncc2)cn1 (stereo not given) | 0 | 19
